Laboratory results as given in PubChem BioAssay (NCI).
The panel holds about 83,000 compounds, 20% with a hit somewhere; the sample as a whole holds those more often.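 Negative percent growth values reflect cell death: -40 means 40% of the cells present at the start died, and -100 means all died.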 The source made the active and inactive calls. The calls were made as follows: active = growth percent below 10; inactive = the rest.

These compounds were tested on IGROV1 ovarian (assay: NCI-60 one-dose screen, 48 h (100 = growth as untreated, 0 = no growth, -100 = all killed)). Settings: 10 µM unless noted.
For `COc1cccc(CC(C)=C(c2ccc(OCCN(C)C)cc2)c2ccc(OCCN(C)C)cc2)c1`, the growth was 8.66% (active).
With `N/C(=N\C(N)=N\c1nc2ccccc2s1)c1cccc(Br)c1` the growth was 66.4% (inactive).
For `O=C(Nc1ccc(Cl)c(Cl)c1)NS(=O)(=O)c1cnccc1Oc1ccc(F)cc1`, the growth was 71.7% (inactive).
`Cc1ccc(S(=O)(=O)NC(=O)n2cc(-c3ccncc3)c(-c3ccc(Cl)c(O)c3)n2)cc1` was tested, and the growth was 112% (inactive).
`CCN(CC)CCC(CNc1ccnc2cc(Cl)ccc12)c1ccc(Cl)cc1` (stereo not drawn) was tested, and the growth was 33.5% (inactive).
`CCN(CC)CCOc1ccc(Cl)c(C)c1` was tested, and the growth was 99.6% (inactive).
For `OC(c1cc2cc(Br)ccc2c2cc(Br)ccc12)C1CCCCN1` (stereo not drawn), the growth was -67% (active).
For `CCN(CC)CCC(CNc1ccnc2cc(Cl)ccc12)c1ccccc1` (stereo not drawn), the growth was 80.2% (inactive).
`CCCCCCCCCCCCNC(=O)[C@H]1CSC(c2cc3ccccc3s2)N1` (stereo partly drawn) was tested, and the growth was -63.2% (active).
With `CCCCCCN1CSC(=S)N(CCCCCC)C1` the growth was 101% (inactive).
In the case of `CC1(c2ccc(Cl)cc2)OC(=O)CC(=O)O1`, the growth was 108% (inactive).
In the case of `O=C(NS(=O)(=O)c1ccc2ccccc2c1)n1cc(-c2ccncc2)c(-c2ccc(Cl)c(O)c2)n1`, the growth was 60.2% (inactive).
For `CN(C)CCOC(=O)Nc1ccccc1Cl`, the growth was 106% (inactive).
For `Cc1c(C(=O)/C=C/c2csc3ccccc23)[n+](=O)c2ccccc2n1[O-]`, the growth was 16.6% (inactive).
In the case of `CN(C)CCCN(c1nc(C(Cl)(Cl)Cl)ns1)c1nc(C(Cl)(Cl)Cl)ns1`, the growth was 36.6% (inactive).
`CC[N+](CC)=c1cc2oc3cc(N(C)C)ccc3nc-2cc1C` was tested, and the growth was -56.4% (active).
With `CCN(CC)CCC(CNc1c2ccc(Cl)cc2nc2ccc(OC)cc12)c1ccccc1` (stereo not drawn) the growth was -10.5% (active).
In the case of `CN1CCN(Cc2ccc(NC(=O)c3nc4ccc5[nH]ncc5c4c4c3CCC4)cc2C(F)(F)F)CC1`, the growth was -80.9% (active).
In the case of `COc1ccc(N=Cc2c(O)ccc3c2oc2cc(Cl)c(O)c(Cl)c23)cc1`, the growth was 62.2% (inactive).
With `O=C(O)C1CCCCN1c1nc(Cl)nc(Cl)n1` (stereo not drawn) the growth was 106% (inactive).
For `C=CCn1c2ccccc2c2c3c(c4c5ccccc5n(CC=C)c4c21)C(=O)N(O)C3=O`, the growth was -15.6% (active).
`Nc1cccc(Cl)c1N` was tested, and the growth was 88% (inactive).
With `O=C(NS(=O)(=O)c1ccccc1)n1cc(-c2ccncc2)c(-c2ccc(Cl)c(O)c2)n1` the growth was 96.8% (inactive).
For `Cc1csc(NC(c2ccc(Br)cc2)c2c(C)nc3ccccn23)n1` (stereo not drawn), the growth was 86.5% (inactive).
`O=S(=O)(c1ccc(OCCO)cc1)c1ccc(OCCO)cc1` was tested, and the growth was 87.5% (inactive).
For `COc1cc(-c2nn(C(=O)NS(=O)(=O)c3ccccc3)cc2-c2ccncc2)ccc1Cl`, the growth was 78.6% (inactive).
`N=c1ccc2nc3ccc(N)cc3sc-2c1` was tested, and the growth was 40.6% (inactive).
In the case of `Cc1ccc(Cc2c(C=O)nc(N)[nH]c2=O)c2ccccc12`, the growth was 106% (inactive).
For `CC(C)(C)NCCC(O)c1cc2c(Cl)cc(Cl)cc2c2cc(C(F)(F)F)ccc12` (stereo not drawn), the growth was -63.2% (active).
With `Nc1ccc(C(=O)CSc2nc3ccccc3[nH]2)cc1` the growth was 112% (inactive).
With `CCCC(=O)Oc1ccc(/C(=C(\C)c2ccccc2)c2ccc(OCCN(CC)CC)cc2)cc1` the growth was 90.7% (inactive).
With `C/C=C(\C)C(C(=O)NC1CCCCC1)N(C(=O)C1CCc2cc(F)ccc2O1)c1ccc(Cl)cc1` (stereo not drawn) the growth was 103% (inactive).
`Cn1ccc(=O)c(S(N)(=O)=O)c1` was tested, and the growth was 124% (inactive).
`O=c1[nH]c(NCc2ccccc2)nc2nc(Nc3ccc(NC(=S)Nc4ccccc4)cc3)nc(-c3ccc(O)cc3O)c12` was tested, and the growth was 70.3% (inactive).
`COc1ccc(-n2c(-c3ccccc3)c(-c3ccccc3)c3c(SCC(=O)N/N=C/c4ccc(Cl)cc4)ncnc32)cc1` was tested, and the growth was 87.9% (inactive).
For `COc1ccc(S(=O)(=O)NCCCNc2nccc(-c3c(-c4cccc([N+](=O)[O-])c4)nc4sccn34)n2)cc1`, the growth was 40.1% (inactive).

The compounds below were run on OVCAR-3 ovarian in the same assay as above. Settings: 10 µM unless noted.
With `COc1cccc(CC(C)=C(c2ccc(OCCN(C)C)cc2)c2ccc(OCCN(C)C)cc2)c1` the growth was -17.8% (active).
In the case of `N/C(=N\C(N)=N\c1nc2ccccc2s1)c1cccc(Br)c1`, the growth was 103% (inactive).
In the case of `O=C(Nc1ccc(Cl)c(Cl)c1)NS(=O)(=O)c1cnccc1Oc1ccc(F)cc1`, the growth was 8.22% (active).
With `Cc1ccc(S(=O)(=O)NC(=O)n2cc(-c3ccncc3)c(-c3ccc(Cl)c(O)c3)n2)cc1` the growth was 146% (inactive).
With `CCN(CC)CCC(CNc1ccnc2cc(Cl)ccc12)c1ccc(Cl)cc1` (stereo not drawn) the growth was 25% (inactive).
In the case of `CCN(CC)CCOc1ccc(Cl)c(C)c1`, the growth was 95.1% (inactive).
With `OC(c1cc2cc(Br)ccc2c2cc(Br)ccc12)C1CCCCN1` (stereo not drawn) the growth was -91.9% (active).
In the case of `CCN(CC)CCC(CNc1ccnc2cc(Cl)ccc12)c1ccccc1` (stereo not drawn), the growth was 79.9% (inactive).
`CCCCCCCCCCCCNC(=O)[C@H]1CSC(c2cc3ccccc3s2)N1` (stereo partly drawn) was tested, and the growth was -61.3% (active).
With `CCCCCCN1CSC(=S)N(CCCCCC)C1` the growth was 109% (inactive).
`CC1(c2ccc(Cl)cc2)OC(=O)CC(=O)O1` was tested, and the growth was 104% (inactive).
For `O=C(NS(=O)(=O)c1ccc2ccccc2c1)n1cc(-c2ccncc2)c(-c2ccc(Cl)c(O)c2)n1`, the growth was 133% (inactive).
In the case of `CN(C)CCOC(=O)Nc1ccccc1Cl`, the growth was 121% (inactive).
In the case of `Cc1c(C(=O)/C=C/c2csc3ccccc23)[n+](=O)c2ccccc2n1[O-]`, the growth was -38.8% (active).
In the case of `CN(C)CCCN(c1nc(C(Cl)(Cl)Cl)ns1)c1nc(C(Cl)(Cl)Cl)ns1`, the growth was 31.7% (inactive).
With `CC[N+](CC)=c1cc2oc3cc(N(C)C)ccc3nc-2cc1C` the growth was -55.6% (active).
For `CCN(CC)CCC(CNc1c2ccc(Cl)cc2nc2ccc(OC)cc12)c1ccccc1` (stereo not drawn), the growth was -30.5% (active).
For `CN1CCN(Cc2ccc(NC(=O)c3nc4ccc5[nH]ncc5c4c4c3CCC4)cc2C(F)(F)F)CC1`, the growth was -91.3% (active).
`COc1ccc(N=Cc2c(O)ccc3c2oc2cc(Cl)c(O)c(Cl)c23)cc1` was tested, and the growth was 117% (inactive).
For `O=C(O)C1CCCCN1c1nc(Cl)nc(Cl)n1` (stereo not drawn), the growth was 108% (inactive).
With `C=CCn1c2ccccc2c2c3c(c4c5ccccc5n(CC=C)c4c21)C(=O)N(O)C3=O` the growth was 33.2% (inactive).
In the case of `Nc1cccc(Cl)c1N`, the growth was 109% (inactive).
For `O=C(NS(=O)(=O)c1ccccc1)n1cc(-c2ccncc2)c(-c2ccc(Cl)c(O)c2)n1`, the growth was 117% (inactive).
In the case of `Cc1csc(NC(c2ccc(Br)cc2)c2c(C)nc3ccccn23)n1` (stereo not drawn), the growth was 96.7% (inactive).
For `COc1cc(-c2nn(C(=O)NS(=O)(=O)c3ccccc3)cc2-c2ccncc2)ccc1Cl`, the growth was 106% (inactive).
`N=c1ccc2nc3ccc(N)cc3sc-2c1` was tested, and the growth was 0.418% (active).
`CCN(CC)CCCC(C)Nc1c2ccc(Cl)cc2nc2cc(OC)c(OC)cc12` (stereo not drawn) was tested, and the growth was 34.4% (inactive).
For `CCCCCCCCCCCCNC(=O)[C@H]1CSC(c2ccsc2)N1` (stereo partly drawn), the growth was -86.8% (active).
In the case of `CC(C)(C)NCCC(O)c1cc2c(Cl)cc(Cl)cc2c2cc(C(F)(F)F)ccc12` (stereo not drawn), the growth was -88.7% (active).
For `COc1cc2c(cc1O)CCN1C[C@@H](CC(C)C)[C@@H](O)C[C@@H]21`, the growth was 108% (inactive).
In the case of `Nc1ccc(C(=O)CSc2nc3ccccc3[nH]2)cc1`, the growth was 107% (inactive).
In the case of `CCCC(=O)Oc1ccc(/C(=C(\C)c2ccccc2)c2ccc(OCCN(CC)CC)cc2)cc1`, the growth was 94.9% (inactive).
`C/C=C(\C)C(C(=O)NC1CCCCC1)N(C(=O)C1CCc2cc(F)ccc2O1)c1ccc(Cl)cc1` (stereo not drawn) was tested, and the growth was 111% (inactive).
With `Cn1ccc(=O)c(S(N)(=O)=O)c1` the growth was 112% (inactive).
With `O=c1[nH]c(NCc2ccccc2)nc2nc(Nc3ccc(NC(=S)Nc4ccccc4)cc3)nc(-c3ccc(O)cc3O)c12` the growth was 111% (inactive).
In the case of `COc1ccc(-n2c(-c3ccccc3)c(-c3ccccc3)c3c(SCC(=O)N/N=C/c4ccc(Cl)cc4)ncnc32)cc1`, the growth was 85.9% (inactive).
`COc1ccc(S(=O)(=O)NCCCNc2nccc(-c3c(-c4cccc([N+](=O)[O-])c4)nc4sccn34)n2)cc1` was tested, and the growth was 41.2% (inactive).
